ATXN2 expr inh: ATXN2 expression inhibition; HEK-293 ATXN2-luciferase reporter, luminescence, 24 h; Potency, µM (doses to about 57 µM), hits mostly inhibitors; 0.72% of 360,000 active; also: nearly all actives have a fitted effect of over 55% in size
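qHTS (up to 57 uM final) was run with 24 h compound exposure of reporter cells at 37 °C. Each well was multiplexed: SteadyGlo luminescence measured ATXN2-luciferase expression after a fluorogenic Gly-Phe-AFC viability readout (25 uM final).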
IL1B secr inh: blocks inflammasome-driven IL-1 beta release; THP-1 LPS/ATP IL-1B secretion, AlphaLISA, 16 h; stronger effect = lower value; activity change, % at 57.5 µM; 4.7% of 360,000 active; AID 743279; in the data active = activity change below about -50%; inconclusive = mostly about -30% to -49%
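THP-1 cells pretreated 1 hr with compounds (up to 57.5 uM final), then stimulated with LPS (250 ng/mL final) plus ATP (1.25 mM final); secreted IL-1B measured by AlphaLISA after 16 hr, decreased signal indicating inhibition.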
DRD3 agonist: D3 dopamine receptor (human) agonism; P35462; D3R DiscoveRx beta-arrestin cells, luminescence, 90 min; max activation, %; 0.58% of 410,000 active; AID 652048; in the data active = max activation above about 30%
Target sequence (P35462 whole entry, looked up): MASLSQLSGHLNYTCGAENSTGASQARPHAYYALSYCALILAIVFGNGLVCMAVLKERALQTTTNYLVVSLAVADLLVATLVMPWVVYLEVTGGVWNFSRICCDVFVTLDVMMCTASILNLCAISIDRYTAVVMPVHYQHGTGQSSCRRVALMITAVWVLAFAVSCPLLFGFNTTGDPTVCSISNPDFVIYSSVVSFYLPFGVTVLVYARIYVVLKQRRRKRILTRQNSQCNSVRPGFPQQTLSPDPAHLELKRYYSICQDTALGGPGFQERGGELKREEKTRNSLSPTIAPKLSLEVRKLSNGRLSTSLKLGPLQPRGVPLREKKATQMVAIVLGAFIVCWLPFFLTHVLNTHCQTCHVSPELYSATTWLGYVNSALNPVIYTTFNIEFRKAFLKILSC
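Cells at 1500/well, incubated overnight, then treated with pinned compounds (dopamine as control) for 90 min at 37 degrees C. DiscoveRx reagent added for 30 - 60 minutes at room temperature; luminescence read.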
ATXN viability: reduces viability in counter-screen for ATXN expression inhibitors. 0.49% of 400,000 active. Potency, µM (doses to about 56.7 µM), hits mostly cytotoxic. S2 cells (HEK-293 line with an ATXN2-luciferase reporter) viability, CellTiter-Fluor protease fluorescence, 24 h. AID 651635; also: nearly all actives have a fitted effect of over 40% in size
Integrin act MD: activators of alpha7 integrin expression for muscular dystrophy | 0.064% of 350,000 active | alpha7betagal myoblasts, beta-gal FDG fluorescence, 48 h | Potency, µM (doses to about 38.3 µM), hits mostly activators; also: nearly all actives have a fitted effect of over 60% in size
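alpha7betagal+/- myoblasts (passage 13, 250/well) treated 48 h at 37C with compounds at 1:260 dilution of DMSO stock. Lysed, then beta-galactosidase activity read as FDG fluorescence (ex 480/em 540) after 30 min, with pre-read for autofluorescence.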
D3 antag: antagonists of human D3 dopamine receptor. 2.5% of 360,000 active. D3R cells, DiscoveRx beta-arrestin luminescence, antagonist mode; stronger effect = lower value. P35462. AID 652054. max response, negative = inhibition, %; in the data active = max response below about -50%; inconclusive = no clear call, values can overlap the other calls
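Cells plated overnight at 1500 cells/well, then exposed to library compounds with dopamine controls for 90 minutes at 37 degrees C. DiscoveRx reagent added for 30–60 minutes at room temperature; luminescence read, quantitative HTS format.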
EBOV S4 ratio: Ebola virus entry blockers, screen 4 ratio channel. AID 1117308. shares compounds with ATXN2 expr inh. AC50, µM. 79% of 170 active. Ebola pseudovirus entry assay, ratio channel; calls by dose curve
EBOV entry S4 bl: Ebola entry inhibition, blue channel, screen 4. 170 tested, under 10 active. Ebola virus entry assay, blue channel fluorescence ratio; Channel: blue. shares compounds with ATXN2 expr inh. AID 1117309. calls only; call rule not given here
EBOV entry S4 grn: blocks Ebola virus entry, screen 4 green channel readout | shares compounds with ATXN2 expr inh | Ebola virus entry reporter assay, green fluorescence channel; Channel: green | calls only | 170 tested, under 10 active | AID 1117316; call rule not given here
Of the large screens only hits and unclear results are named; the others gave an inactive call (follow-up assays come after a bar, where shown); ! = not active in a repeat. Not all results are given here. Unless noted, calls follow the shape of the dose curve; as a rule, active = well fitted curve in the direction sought with a large enough effect; inconclusive = small, poorly fitted or top-dose-only effect, or another doubt; inactive = no such curve, though single readings can be large; an effect the other way counts as inactive or inconclusive.

COc1ccc(OC)c(C(O)C(C)N)c1 (centres undefined)	none (no result: Integrin act MD)
O=C(COc1ccc(Cl)cc1)Nc1ccc(Cl)cc1C(=O)c1ccccc1	none (no result: ATXN2 expr inh, IL1B secr inh, ATXN viability, Integrin act MD, D3 antag)
CC(C)C(NC(=O)C(C(C)C)N(C)C)C(=O)N(C)C(C(=O)N1CCCC1C(=O)N1CCCC1C(=O)NCc1ccccc1)C(C)C (centres undefined)	ATXN viability inconclusive
CC(C(=O)c1c[nH]c2ccccc12)N1CCOCC1 (centres undefined)	Integrin act MD inconclusive
C[C@H](N)[C@H](O)c1ccc(O)c(O)c1	ATXN viability inconclusive (no result: IL1B secr inh, Integrin act MD, D3 antag) | EBOV S4 ratio inactive | EBOV entry S4 bl inactive | EBOV entry S4 grn inactive
CN(CCc1nnc(N)s1)[N+](=O)[O-]	none (no result: ATXN2 expr inh)
Cc1ccc2c(c1)C1CN(C)CCC1N2C(=O)Nc1ccc(Cl)cc1 (centres undefined)	IL1B secr inh -72.0, ATXN viability inconclusive
COC(=O)C1=C(c2ccc(OCc3ccccc3)cc2)C[C@@H]2CC[C@H]1N2C(=O)NCc1ccc(F)cc1	IL1B secr inh inconclusive
Cc1ccc(OC(=O)N(C)C[C@@H]2OCc3cnnn3CCCC(=O)N([C@@H](C)CO)C[C@@H]2C)cc1	none
O=C(COc1ccccc1)N1CCN(C/C=C/c2ccccc2)CC1	ATXN viability inconclusive, D3 antag inconclusive
C/C=C/CC#N	none (no result: Integrin act MD)
Nc1ccccc1C(=O)OCC(=O)N1CCc2ccccc21	none
NC(=O)c1ccc(NC(=O)c2cccn(Cc3ccccc3)c2=O)cc1	none (no result: IL1B secr inh, Integrin act MD, D3 antag)
CN1CCCCC1Cc1ccccc1 (centres undefined)	none (no result: Integrin act MD)
COC(=O)N(c1ccccc1)P1(=S)OCCO1	none
COP(=O)(OC)/C(C=O)=N/Nc1ccc([N+](=O)[O-])cc1	ATXN viability inconclusive
Oc1ccc(CCN2CCCCC2)cc1	none
CCC(C)(C)c1ccc(O)cc1	none (no result: Integrin act MD)
CCc1cccc(CC)c1N(COC)C(=O)CCl	none
C#Cc1cccc(Nc2ncnc3cc(OCCOC)c(OCCOC)cc23)c1	ATXN2 expr inh inconclusive, ATXN viability inconclusive (no result: IL1B secr inh, Integrin act MD, D3 antag) | EBOV S4 ratio inactive | EBOV entry S4 bl inactive | EBOV entry S4 grn inactive
NC[C@H](O)c1ccc(O)c(O)c1	DRD3 agonist 47! (no result: Integrin act MD) | EBOV S4 ratio inactive | EBOV entry S4 bl inactive | EBOV entry S4 grn inactive
Cc1ccc(-n2c(CNCc3ccc(F)cc3)nc3ccccc3c2=O)cc1	none
CC(C)CN1Cc2ccccc2-n2nncc2C1	none
O=c1[nH]c(=O)n(CCC2=CCCCC2)c(O)c1C=NC1CCN(Cc2ccccc2)CC1	IL1B secr inh inconclusive
COc1ccc(Cn2c(O)c(C=Nc3c(C)n(C)n(-c4ccccc4)c3=O)c(=O)[nH]c2=O)cc1	none
Cc1cc(NC(=O)c2cccn(Cc3cccc(Cl)c3)c2=O)no1	none (no result: IL1B secr inh, Integrin act MD, D3 antag)
CCC1CCC(C)N(N=O)C1 (centres undefined)	none
Cc1cc(C)cc(Oc2nc3ccccn3c(=O)c2/C=C(\C#N)c2nc3ccccc3s2)c1	ATXN viability inconclusive (no result: IL1B secr inh, Integrin act MD, D3 antag)
Cc1nnc2n1-c1sc(Br)cc1C(c1ccccc1Cl)=NC2	none (no result: ATXN2 expr inh, IL1B secr inh, Integrin act MD, D3 antag)
Cc1cccc(CN2C(=O)CN=C(c3ccccc3Cl)c3cc(Cl)ccc32)c1	ATXN2 expr inh inconclusive, ATXN viability inconclusive (no result: IL1B secr inh, Integrin act MD, D3 antag)
CC(C)Sc1nnc([C@@H](N)Cc2ccccc2)o1	none
Cc1cc(N(CCCl)CCCl)ccc1C=Cc1ccncn1	none (no result: ATXN viability)
